# Test results published in PubChem BioAssay (NCI).
# Values joined by “and” are separate entries in the source; they are usually repeats but may differ in a detail not shown here. Equal values may be shown once. This is part of a sample that, as a whole, favours compounds with a hit. Of some 83,000 tested, about 20% had one in any assay.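 Results are percent growth after 48 hours of single-concentration exposure. 100 means growth as in untreated cells, lower positive values show inhibition; negative values down to -100 show cell death.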 Unmarked numbers belong to inactive results. Active and inactive are the calls of the source. Rule for the calls: active = growth percent below 10; inactive = the rest.
# How the values were obtained:
# Test in all cases: NCI-60 one-dose screen, 48 h (100 = growth as untreated, 0 = no growth, -100 = all killed)
# Settings in all cases: 10 µM unless noted
# NCI-H23 lung = test system: NCI-H23 lung
# NCI-H226 lung = test system: NCI-H226 lung
# NCI-H322M lung = test system: NCI-H322M lung
# HOP-62 NSCLC = test system: HOP-62 NSCLC
# NCI-H460 lung = test system: NCI-H460 lung
# HOP-92 NSCLC = test system: HOP-92 NSCLC
# NCI-H522 lung = test system: NCI-H522 lung
# A549/ATCC NSCLC = test system: A549/ATCC NSCLC
# 786-0 renal = test system: 786-0 renal
# COLO 205 colon = test system: COLO 205 colon
Structure (SMILES),growth (NCI-H23 lung),growth (NCI-H226 lung),growth (NCI-H322M lung),growth (HOP-62 NSCLC),growth (NCI-H460 lung),growth (HOP-92 NSCLC),growth (NCI-H522 lung),growth (A549/ATCC NSCLC),growth (786-0 renal),growth (COLO 205 colon)
COc1cc(/C=C2\C(=O)N(CCCCn3c4ccccc4c(=O)c4ccccc43)c3ccccc32)cc(OC)c1O,71.6%,91.5%,86%,102%,60%,65.7%,27.4%,95.4%,88.3%,107%
Clc1ccc(CNc2ccc3nc(CCC4CCCCC4)[nH]c3c2)cc1,66.4%,71.4%,87.9%,79%,60.6%,28.8%,54.8%,59.8%,58.9%,-63.3% (active)
CN1CCN(Cc2ccc(NC(=O)c3cccc(C#Cc4c(N)ncc5ccc(F)cc45)c3)cc2C(F)(F)F)CC1,-78.2% (active),4.59% (active),3.59% (active),-36.4% (active),-92.3% (active),-49.4% (active),-61.1% (active),-69.6% (active),-83.2% (active),-59.6% (active)
CC(C)=CCc1cc(O)c(O)c2oc3cc(O)cc(O)c3c(=O)c12,51.1%,96.9%,75.1%,45.9%,25.1%,86.9%,58.4%,43.3%,64.8%,91.7%
COc1ccc(/C=C2/C(=O)N=C3N2NC(c2ccccc2)=CN3c2ccccc2)cc1,86.4%,93.2%,103%,105%,106%,102%,101%,104%,98.6%,121%
Cn1c(=O)c2c(nc(Nc3cc(=O)[nH]c(=O)[nH]3)n2Cc2ccccc2)n(C)c1=O,91.5%,86.6%,97.9%,20.6%,2.91% (active),80.5%,4.24% (active),12.3%,102%,-2.38% (active)
Cc1ccc(NC(=O)c2sc3nc(C)c(C(=O)c4ccccc4)cc3c2N)cc1,96.2%,99.9%,92.2%,90.7%,65.7%,80%,88.2%,44.1%,91.9%,98.5%
CCC(=O)Oc1cc(Cl)c(Cl)cc1Cl,102%,97.7%,104%,105%,104%,100%,99.8%,101%,98.2%,113%
CCOC(=O)c1c(-c2ccc(C)cc2)c(C#N)c(=O)n(-c2cccc(C(F)(F)F)c2)c1N,98.6%,100%,103%,99.8%,104%,90.9%,94.6%,101%,102%,106%
COc1ccccc1/C=C1\COc2ccc(O)c(O)c2C1=O,40.8%,76%,46.2%,17.3%,24.6%,29.6%,-42.3% (active),50.6%,2.1% (active),77.9%
CC1(Cc2ccccc2)CC2=C(C(=O)O1)C(c1ccccc1)NC(=O)N2 (stereo not given),100%,101%,98.6%,97.4%,110%,77%,95.4%,112%,100%,106%
CCCCCCCCCCCCCCCCCCOc1cccc(CC(=O)OCC[N+](CC)(CC)CC)c1,35.7%,59.6%,77.7%,69.1%,67%,52.3%,38.5%,60%,58.5%,47%
C=C1CCC2C3(C)COC(c4ccc(NC(C)=O)cc4)OC3CCC2(C)C1C/C=C1/C(=O)OCC1O (stereo not given),36.4%,64.5%,89%,85.5%,66.2%,72.6%,29.5%,35.9%,57.1%,82.6%
CCN(CC)CC(=O)Nc1ccc2ncnc(Nc3ccc(Oc4cccc(F)c4)c(Cl)c3)c2c1,74.9%,87.6%,65.6%,80.4%,36.9%,39.5%,64.6%,55.7%,59.7%,68.8%
O/N=C(/c1ccccc1)c1ccc2c3c(cccc13)CC2,97.3% and 95.1%,100%,106% and 102%,93.1% and 94.1%,87.6% and 96.7%,49.4% and 64.9%,88.3% and 89.6%,73.8% and 94.4%,88.4% and 92.1%,117% and 103%
Cc1ccc(NC(=O)c2ccc(CN3CCN(C)CC3)cc2)cc1Nc1nccc(-c2cccnc2)n1,82.9% and 76.2%,89.4% and 78.2%,104%,84.9%,96.8% and 83.9%,56.3% and 66.4%,51.2%,96.2% and 62.2%,95% and 88.6%,101% and 78.3%
CCOC(=O)CCCn1c(-c2ccccc2)cc(-c2ccccc2)c(C#N)c1=O,83.5%,89.5%,97.8%,93.7%,65.4%,48.3%,70.1%,84.3%,88.8%,98.4%
Nc1ccc(/C=N/Nc2ccnc3c(N)cccc23)c2cccnc12,3.42% (active),89.3%,-4.16% (active),-64.3% (active),-63.8% (active),-17.9% (active),-52.2% (active),-43.8% (active),-87% (active),-22.8% (active)
COc1ccc(Cn2cc(C(=O)Nc3cccnc3Nc3ccccc3)nn2)cc1,98.7%,95.6%,95.7%,103%,114%,105%,91.8%,99.3%,94.2%,113%
O=C(c1ccc(Nc2nccc(NCCCNc3ccnc4cc(Cl)ccc34)n2)cc1)N1CCCCC1,32.4%,84.9%,57.6%,57.5%,11.3%,64.3%,38.2%,19.1%,32.9%,27.2%
O=C(O)c1ccccc1Cc1ccc(F)c2ccccc12,97.5% and 105%,107%,109% and 112%,94.3% and 109%,109% and 99.2%,74.6%,94.5% and 89.9%,101% and 95.3%,125% and 110%,101% and 121%
Nc1nc2ccccc2c2c(=O)c3ccc(Cl)cc3sc12,92%,98.9%,103%,99.1%,72.7%,84.1%,94.3%,94.7%,99.1%,98.4%
C[N+]1=C(/C=C\C=C\c2ccccc2)C(C)(C)c2ccccc21,18.7%,63.8%,81.2%,52%,43.4%,-7.51% (active),-3.08% (active),28%,33.6%,-43.4% (active)
CC[C@H](C)[C@H](NC(=O)[C@H](CCCCN)NC(=O)[C@H](CCCCN)NC(=O)[C@@H](NC(=O)[C@@H](NC(=O)[C@@H](N)Cc1cnc[nH]1)[C@@H](C)CC)[C@@H](C)CC)C(=O)N[C@@H](CCCNC(=N)N)C(=O)N[C@H](C(=O)N[C@@H](Cc1c[nH]c2ccccc12)C(=O)N[C@@H](Cc1ccc(O)cc1)C(=O)N[C@@H](CCCNC(=N)N)C(=O)N[C@@H](CCCCN)C(=O)N[C@@H](C)C(=O)N[C@@H](Cc1c[nH]c2ccccc12)C(=O)N[C@@H](Cc1cnc[nH]1)C(=O)N[C@H](C(=O)N[C@@H](CC(C)C)C(=O)NCC(=O)N[C@@H](CCCCN)C(=O)N[C@H](C(N)=O)C(C)C)C(C)C)[C@@H](C)O,17.2%,29.8%,25.1%,35.9%,7.38% (active),56.7%,45.9%,39.2%,-28.3% (active),-54.8% (active)
